Assay results taken from PubChem BioAssay AID1508600 (Functional Genomics Laboratory (NCATS/FGL), 2020).
The campaign covered roughly 53,000 sequences. About 3,700 (7%) were called active. This is one part of a sample in which actives are shown more often than they occur.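 The calls were made as follows: active = gene knockdowns whose robust z-score for IL-1 alpha signal is at least 2 or at most -2, so actives lie on both sides; inactive = the rest.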

Experiment: Components of the Cytosolic LPS Sensing Pathway: Gene Identification via Genome-wide siRNA Screen;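 also: robust z of the log signal after scaling to non-targeting control siRNA wells of the plate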
Conditions: RAW264.7 macrophages, IL-1a HTRF, actives lie on both sides, screened at 100 nM (by protocol), cells primed 5 h with Pam3CSK4 first
Procedure, shortened: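 Mouse macrophage line RAW264.7 is transfected with siRNA (100 nM final), grown 48h, primed with TLR ligand Pam3CSK4 5 h and given intracellular LipidA 24 h. IL-1a in supernatant is read by HTRF and viability by luminescence.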

| Sequence | z-score |
| --- | --- |
| GGAAUUAACGUGUUUCUGUTT against Tor1aip2 | 1.14 (inactive) |
| GUUUCUGGGUGAGCGCGAUTT against Fzd2 | 2.29 (active) |
| CCCAGUUGCUAUGCUUGACTT against Defb37 | 1.68 (inactive) |
| GGGCUAUCCUUCUGAAUUUTT against Csnk1d | 1.46 (inactive) |
| GAAAACUCAAACAGCAUAUTT against Vmn1r216 | 0.833 (inactive) |
| UAGAAUUGAUUGAGGACUCTT against Ly6c1 | 0.602 (inactive) |
| GAAGCAGGCCUGGGAUCUUTT against Vmn1r41 | 2.01 (active) |
| CCAGAUCAUCGUGCAGAAUTT against E4f1 | 0.557 (inactive) |
| GGGAGUGCCUUUAAAACACTT against Satb1 | 0.882 (inactive) |
| GCGACCGUAUUGUCACUUGTT against Arpc1a | -0.465 (inactive) |
| GGAGGACGUAACUAAAUCATT against Napepld | -0.934 (inactive) |
| GGCUGCCUUCAUCUUUUCUTT against Fth1 | 0.873 (inactive) |
| CGCUUUAUUAGAUGGGCUATT against Dlx5 | -2.27 (active) |
| GCUCUACCCAAUCAAGACCTT against Asb14 | 0.31 (inactive) |
| GCUACCUCUGACGACCAAGTT against Slc23a3 | 1.11 (inactive) |
| GGAAUAAGGCGAGUUGGAATT against Serbp1 | 0.493 (inactive) |
| GGAUCAAGACAAAAAACUUTT against Arhgap17 | -0.17 (inactive) |
| GGCUAUGCAUCUCCUGUCATT against Gata4 | -0.935 (inactive) |
| GGUCGUUUCUAUGAUUGGCTT against Olfr589 | 0.568 (inactive) |
| GGGAGAAGAAUUUGAACAGTT against Ak1 | 0.557 (inactive) |
| GGAAGAUUUGUUCUAUACUTT against Epgn | 0.593 (inactive) |
| GGAUGAAAGCAAAGACAAGTT against Zscan21 | 2.63 (active) |
| GGUUGUACUUGUUUUUCCUTT against Dtwd1 | 1.35 (inactive) |

| Sequence | z-score |
| --- | --- |
| GCCAACCAAAACCUAAGCATT against Gjc1 | -1.44 (inactive) |
| GCUCAUAUACACCAUUUCUTT against Tmem171 | -1.12 (inactive) |
| GCUGUGAAGAAUCAGAUAGTT against Aatf | -0.155 (inactive) |
| GGUCUCUCGGACUUUUUCCTT against Adipor1 | -0.765 (inactive) |
| GGGACCAGAACAAAGUGGUTT against Olfr487 | 0.474 (inactive) |
| GGCACUUGAAUUUCUAAGUTT against Cbx5 | 0.0672 (inactive) |
| GGCCGUAAUAUCUCCUCCUTT against Krt13 | 1.41 (inactive) |
| GGAAACACCAGAGAAGUCCTT against Etf1 | -0.56 (inactive) |
| GGCCUACGAAGUGCAAAGATT against Sipa1l3 | -0.667 (inactive) |
| GGAUGAACAACUCUAGGCCTT against Mafk | -0.736 (inactive) |
| GGCAAUGAUGAGACCUAGUTT against Mybbp1a | 0.0956 (inactive) |
| GGAGAAAGCUUACUGCCUUTT against Lrrc6 | -0.959 (inactive) |
| GCAAUUUGAGCAGUAUGUATT against Cpsf7 | -2.85 (active) |
| GGCAGAAUCAGUUGAAAUUTT against Terf2ip | 0.917 (inactive) |
| GGAGAAGUCAUUGUUUUUGTT against Klhdc2 | -0.493 (inactive) |
| GGGAAGAGUUGGAUCGAUCTT against Shkbp1 | -0.0675 (inactive) |
| GCCCUACCCUCAUCAUAAATT against Tmem94 | -1.36 (inactive) |
| GGCUACAGCAAGAAGACUUTT against Ctsw | 3.08 (active) |
| CCAAGCUAGUCCUCAAGCUTT against Snapc2 | -1.16 (inactive) |
| GGUCAUCCUUUUUCAGUACTT against Lhx6 | 2.28 (active) |
| CCUGUGAAUUCAUCGUUCATT against Vps26c | 2.34 (active) |
| GGCAGAUUACUCUGAAUGATT against Prdx4 | 0.326 (inactive) |
| GGUAUAAGUUGGCAAGAUCTT against Cry2 | 0.849 (inactive) |

| Sequence | z-score |
| --- | --- |
| GGCCGAAGAAUUCAUCUUUTT against Pomgnt2 | -0.339 (inactive) |
| CCCGUAUGGAUGUGGUAACTT against Tmem239 | -1.39 (inactive) |
| GGACUUUACAAUAAAACAGTT against Dkk4 | -2.2 (active) |
| GCGGCAUUCGUCCAAAUUGTT against Trpt1 | 0.938 (inactive) |
| GGACUCAAACGACACAUGCTT against Eci2 | 2.42 (active) |
| GGAAGAAGCAAAGAACUAUTT against Spg20 | 0.552 (inactive) |
| GGACAUGUGGAAAUGGAUATT against Arhgap4 | 1.97 (inactive) |
| GGUGCCAACCUCAAUUCAUTT against Hnf4a | 1.9 (inactive) |
| GGACCAUGCUCCCUACUUATT against Prss37 | 0.386 (inactive) |
| GGACUUCACAUUCUUGAGATT against A130010J15Rik | -0.232 (inactive) |
| GCUUUAAUUGUGAAAGCACTT against Miga1 | -2.26 (active) |
| GGAUUUGUUGGAAAUUGGATT against Anks1b | 0.132 (inactive) |
| GGCUCAGAUUGAUAGGAUATT against Gmfg | 0.103 (inactive) |
| GGUCUGUACUUGUUUAGAATT against Vwa3b | 0.42 (inactive) |
| GGAGUACAUGGUGAUGUUGTT against Prss43 | -2.6 (active) |
| GGAUGAUCACAAAGGUAUATT against 4632404H12Rik | 0.0665 (inactive) |
| CGGCAACUCAACAAGCUUATT against Cbfa2t3 | 2.38 (active) |
| GGCACAUGAUCCUUAAUUUTT against Pfkfb3 | 0.0397 (inactive) |
| GGAAUUCCUUACCUUCUUATT against Cyp2c65 | -0.269 (inactive) |
| UUGUGAUUCCAAUUUCCCUTT against Olfr1330 | -0.32 (inactive) |
| GGAAGAUGAAGAUGAGAAUTT against Igbp1b | -1.24 (inactive) |
| GGUGGUGAGAUAGAGAAAUTT against C1qc | -0.115 (inactive) |
| GUCUACAUCAACAUGCCUGTT against Hcst | 0.729 (inactive) |
